Results: PubChem BioAssay (Tox21)
Inconclusive results are not listed. Unmarked numbers belong to inactive results. Activity calls are given as the source filed them. Calls come from the whole dose curve; as a rule, active = well fitted curve in the direction sought with a large enough effect in the repeat runs; inconclusive = weak or mixed curves; inactive = no such curve, though single readings can be large; an effect the other way counts as inactive or inconclusive.

Test: qHTS assay to identify small molecule agonists of the RXR signaling pathway - cell viability counter screen (AID 1159529); note: nearly all actives have a fitted effect of over 50% in size; note: potency is the fitted concentration of half-maximal effect;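 for activity change, negative = cytotoxicity: HEK 293T cells carrying an RXR-alpha UAS beta-lactamase reporter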
Conditions: RXR-alpha-bla HEK293T viability, CellTiter-Glo, 16 h; series mostly up to 76.8 µM; activity change, negative = cytotoxicity: at the top concentration
How it was run: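 Same-well viability check after the LiveBLAzer FRET read: CellTiter-Glo added, luminescence measured after 30 min at room temperature. Reporter HEK 293T cells had been treated with compounds for 16 hr following a 5 hr preincubation.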
% is set by controls: 0 for no effect and ±100 for the full control effect.

Row | Compound | activity change, negative = cytotoxicity | Potency
1 | O=C1Nc2ccc([N+](=O)[O-])cc2C1=O | -5.63% | –
2 | O=C1CCN(c2ccccc2)N1 | -25.3% | –
3 | C[C@@H](N)C(=O)O | 5.86% [at 35.3 µM] | –
4 | CC1(O)CSC(C)(O)CS1 (configuration not stated) | -3.24% | –
5 | Cc1c(-c2ccccc2)oc2c(C(=O)OCCN3CCCCC3)cccc2c1=O | -18.2% [at 35.3 µM] | –
6 | COc1ccc(Nc2ccc(OC)cc2)cc1 | 5.89% | –
7 | CCCCCCCOC(=O)CCC | 7.4% | –
8 | CC(C)c1ccccc1 | 2.47% | –
9 | Cc1cccc(C)c1NC(=O)CN1CCCCCC1 | -11.6% [at 35.3 µM] | –
10 | O=C(CC(=O)C(F)(F)F)c1ccccc1 | -5.9% | –
11 | O=Cc1ccc(O)c(O)c1O | -14.8% [at 35.3 µM] | –
12 | Cc1ccc(C(C)C)cc1O | -8.19% | –
13 | CC(=O)Oc1cc(C(C)C)c(OCCN(C)C)cc1C | 1.7% [at 35.3 µM] | –
14 | CCCCCCCCc1ccc(S(=O)(=O)O)cc1 | – | 24.3 µM (active)
15 | C[C@]12CCC(=O)C=C1CC[C@@H]1[C@@H]2CC[C@@]2(C)[C@H]1CC[C@]2(O)C(=O)CO | -16.1% [at 35.3 µM] | –
16 | OCc1c2ccccc2cc2ccccc12 | 2.35% | –
17 | CCOc1ccccc1N | 13.2% | –
18 | COC(=O)c1ccc2cc(C(=O)OC)ccc2c1 | -6.68% [at 15.8 µM] | –
19 | NC(Cc1ccc(F)cc1)C(=O)O (configuration not stated) | 2.52% [at 6.97 µM] | –
20 | CC1=C2[C@H](/C=C(\C)C(=O)O)CC[C@@H](C)[C@H]2CC1 | – | 45.3 µM (active)
21 | CC1=NN(c2cc(Cl)c(S(=O)(=O)O)cc2Cl)C(=O)C1N=Nc1ccc(S(=O)(=O)O)cc1 (configuration not stated) | 11.2% | –
22 | O=c1[nH]cnc2c1ncn2[C@@H]1O[C@H](CO)[C@@H](O)[C@H]1O | 7.45% [at 35.3 µM] | –
23 | NC/C=C/C(=O)O | -0.0054% [at 35.3 µM] | –
24 | CCOC(=O)CS | -6.21% | –

Test: qHTS assay to identify small molecule antagonists of the retinoid acid receptor (RAR) signaling pathway - cell viability counter screen (AID 1159551); note: nearly all actives have a fitted effect of over 35% in size
Conditions: C3RL4 cells viability, ATP luminescence (CellTiter-Glo), 6 h; series mostly up to 92.4 µM; activity change, negative = cytotoxicity: at the top concentration
How it was run: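 Seed C3RL4 cells; next day add compound, then retinol to 1 uM final; incubate 6 h at 37 C; add CellTiter-Glo; read luminescence after 30 min at RT.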

Row | Compound | activity change, negative = cytotoxicity
25 | O=C1Nc2ccc([N+](=O)[O-])cc2C1=O | 0.286%
26 | O=C1CCN(c2ccccc2)N1 | 3.5%
27 | C[C@@H](N)C(=O)O | 0.615% [at 42.5 µM]
28 | CCc1cc(Cl)c(OC)c(C(=O)NC[C@@H]2CCCN2CC)c1O | 1.08% [at 42.5 µM]
29 | CC1(O)CSC(C)(O)CS1 (configuration not stated) | -0.246%
30 | Cc1cc2nc(N)sc2cc1C | -6.37%
31 | Cc1nc(N)nc(N)c1-c1ccc(Cl)c(Cl)c1 | -0.0974% [at 42.5 µM]
32 | Cc1c(-c2ccccc2)oc2c(C(=O)OCCN3CCCCC3)cccc2c1=O | -3.89% [at 42.5 µM]
33 | COc1ccc(Nc2ccc(OC)cc2)cc1 | 4.65%
34 | CCCCCCCOC(=O)CCC | -0.338%
35 | CCCCCCCCCCCCCCCCOP(=O)([O-])OCC[N+](C)(C)C | 2.42% [at 42.5 µM]
36 | CCCCCCOc1ccc(N)cc1 | -0.0917%
37 | CC(C)c1ccccc1 | -0.42%
38 | Cc1nc(-c2ccccn2)ncc1C(=O)Nn1cc(C)c2cc(F)ccc21 | -1.83%
39 | CN1CCN(C2=Nc3cc(F)ccc3Cc3ccccc32)CC1 | -1.43% [at 42.5 µM]
40 | Cc1cccc(C)c1NC(=O)CN1CCCCCC1 | 2.64% [at 42.5 µM]
41 | O=C(CC(=O)C(F)(F)F)c1ccccc1 | 0.756%
42 | O=Cc1ccc(O)c(O)c1O | 2.08% [at 42.5 µM]

Row | Compound | activity change, negative = cytotoxicity
43 | CC(C)C[C@H](NC(=O)OCC1c2ccccc2-c2ccccc21)C(=O)O | -2.89%
44 | CCCCNc1ccc(C(=O)OCCN(CC)CC)cc1 | -0.0285% [at 42.5 µM]
45 | CCCCCCCCCC#N | -3.12%
46 | CN1CCC[C@@H]1Cc1c[nH]c2ccc(CCS(=O)(=O)c3ccccc3)cc12 | -1.15% [at 42.5 µM]
47 | Cc1ccc(C(C)C)cc1O | -0.122%
48 | CC(=O)Oc1cc(C(C)C)c(OCCN(C)C)cc1C | 3.13% [at 42.5 µM]
49 | CCCCCCCCc1ccc(S(=O)(=O)O)cc1 | 0.289%
50 | C[C@]12CCC(=O)C=C1CC[C@@H]1[C@@H]2CC[C@@]2(C)[C@H]1CC[C@]2(O)C(=O)CO | -0.366% [at 42.5 µM]
51 | OCc1c2ccccc2cc2ccccc12 | 0.671%
52 | CCOc1ccccc1N | -0.286%
53 | C[C@]12C(=O)OC(=O)[C@H]1[C@H]1C=C[C@@H]2C1 | -3.15%
54 | COC(=O)c1ccc2cc(C(=O)OC)ccc2c1 | 0.0867% [at 19 µM]
55 | NC(Cc1ccc(F)cc1)C(=O)O (configuration not stated) | 2.5% [at 8.39 µM]
56 | CC1=C2[C@H](/C=C(\C)C(=O)O)CC[C@@H](C)[C@H]2CC1 | -6.14%
57 | CC1=NN(c2cc(Cl)c(S(=O)(=O)O)cc2Cl)C(=O)C1N=Nc1ccc(S(=O)(=O)O)cc1 (configuration not stated) | 0.459%
58 | Nc1ccc(Oc2ccc(N)c(N)c2)cc1 | -0.949%
59 | NC/C=C/C(=O)O | 0.637% [at 42.5 µM]
60 | CCOC(=O)CS | -2.29%

Test: qHTS assay to identify small molecule antagonists of the retinoic acid receptor (RAR) signaling pathway (AID 1159552; note: nearly all actives have a fitted effect of over 50% in size; note: potency is the fitted concentration of half-maximal effect)
Conditions: C3RL4 RARE luciferase reporter, retinol-stimulated, 6 h; series mostly up to 92.4 µM; activity, negative = inhibition: at the top concentration
How it was run: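 Readout: luciferase luminescence, 30 min post-reagent at RT. Setup: C3RL4 RARE reporter cells, compounds plus retinol 1 uM final, 6 hr incubation at 37 C and 5% CO2.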

Row | Compound | activity, negative = inhibition | Potency
61 | O=C1Nc2ccc([N+](=O)[O-])cc2C1=O | -4.76% | –
62 | O=C1CCN(c2ccccc2)N1 | 30% | –
63 | C[C@@H](N)C(=O)O | 84.5% [at 42.5 µM] | –
64 | CC1(O)CSC(C)(O)CS1 (configuration not stated) | -21.8% | –
65 | Cc1cc2nc(N)sc2cc1C | 178% | –
66 | Cc1nc(N)nc(N)c1-c1ccc(Cl)c(Cl)c1 | -13.3% [at 42.5 µM] | –
67 | COc1ccc(Nc2ccc(OC)cc2)cc1 | 55.9% | –
68 | CCCCCCCOC(=O)CCC | 3.74% | –
69 | CCCCCCCCCCCCCCCCOP(=O)([O-])OCC[N+](C)(C)C | -7.08% [at 42.5 µM] | –
70 | CCCCCCOc1ccc(N)cc1 | 35.3% | –
71 | CC(C)c1ccccc1 | 236% | –
72 | Cc1nc(-c2ccccn2)ncc1C(=O)Nn1cc(C)c2cc(F)ccc21 | 45.8% | –
73 | CN1CCN(C2=Nc3cc(F)ccc3Cc3ccccc32)CC1 | -19% [at 42.5 µM] | –
74 | O=C(CC(=O)C(F)(F)F)c1ccccc1 | 355% | –
75 | O=Cc1ccc(O)c(O)c1O | 83.5% [at 42.5 µM] | –
76 | CC(C)C[C@H](NC(=O)OCC1c2ccccc2-c2ccccc21)C(=O)O | 80.2% | –
77 | CCCCCCCCc1ccc(S(=O)(=O)O)cc1 | -8.9% | –
78 | C[C@]12CCC(=O)C=C1CC[C@@H]1[C@@H]2CC[C@@]2(C)[C@H]1CC[C@]2(O)C(=O)CO | -22.2% [at 42.5 µM] | –
79 | CC(C)=CCC[C@](C)(O)[C@@H]1CC=C(C)CC1 | -5.53% | –
80 | OCc1c2ccccc2cc2ccccc12 | 52.4% | –
81 | CCOc1ccccc1N | -3% | –
82 | C[C@]12C(=O)OC(=O)[C@H]1[C@H]1C=C[C@@H]2C1 | 123% | –
83 | COC(=O)c1ccc2cc(C(=O)OC)ccc2c1 | -32% [at 19 µM] | –
84 | CC1=C2[C@H](/C=C(\C)C(=O)O)CC[C@@H](C)[C@H]2CC1 | 88.5% | –
85 | Nc1ccc(Oc2ccc(N)c(N)c2)cc1 | 96.9% | –
86 | NC/C=C/C(=O)O | 9.93% [at 42.5 µM] | –
87 | CCOC(=O)CS | – | 28.1 µM (active)
